# Source: the supplement of paper PMC9117331
# Counter-ions that a name gives are not always drawn.
# Tests used:
# Conditions in all cases: 0.5 µM; time after treatment 48 h; PC9 signalome
# [1] = system: PC9; experiment: AKT reporter activity score (signed KS statistic vs DMSO) (signed KS statistic (-1 to 1)); higher = stronger activation of the pathway reporter relative to DMSO
# [2] = system: PC9; experiment: RAR reporter activity score (signed KS statistic vs DMSO) (signed KS statistic (-1 to 1)); higher = stronger activation of the pathway reporter relative to DMSO
# [3] = system: PC9; experiment: PKC reporter activity score (signed KS statistic vs DMSO) (signed KS statistic (-1 to 1)); higher = stronger activation of the pathway reporter relative to DMSO
# [4] = system: PC9; experiment: PKA reporter activity score (signed KS statistic vs DMSO) (signed KS statistic (-1 to 1)); higher = stronger activation of the pathway reporter relative to DMSO
# [5] = system: PC9; experiment: p38 reporter activity score (signed KS statistic vs DMSO) (signed KS statistic (-1 to 1)); higher = stronger activation of the pathway reporter relative to DMSO
# [6] = system: PC9; experiment: HIF reporter activity score (signed KS statistic vs DMSO) (signed KS statistic (-1 to 1)); higher = stronger activation of the pathway reporter relative to DMSO
# [7] = system: PC9; experiment: ERK reporter activity score (signed KS statistic vs DMSO) (signed KS statistic (-1 to 1)); higher = stronger activation of the pathway reporter relative to DMSO
# [8] = system: PC9; experiment: JNK reporter activity score (signed KS statistic vs DMSO) (signed KS statistic (-1 to 1)); higher = stronger activation of the pathway reporter relative to DMSO
# [9] = system: PC9; experiment: WNT reporter activity score (signed KS statistic vs DMSO) (signed KS statistic (-1 to 1)); higher = stronger activation of the pathway reporter relative to DMSO
# [10] = system: PC9; experiment: NFkB reporter activity score (signed KS statistic vs DMSO) (signed KS statistic (-1 to 1)); higher = stronger activation of the pathway reporter relative to DMSO
# [11] = system: PC9; experiment: YAP/TAZ reporter activity score (signed KS statistic vs DMSO) (signed KS statistic (-1 to 1)); higher = stronger activation of the pathway reporter relative to DMSO
SMILES,AKT reporter activity score [1],RAR reporter activity score [2],PKC reporter activity score [3],PKA reporter activity score [4],p38 reporter activity score [5],HIF reporter activity score [6],ERK reporter activity score [7],JNK reporter activity score [8],WNT reporter activity score [9],NFkB reporter activity score [10],YAP/TAZ reporter activity score [11]
O=C(/C=C/c1cccc(S(=O)(=O)Nc2ccccc2)c1)NO [Belinostat (PXD101)],-0.067,0.675,0.12,-0.172,-0.223,0.488,-0.315,-0.122,0.155,0.0869,0.484
CN(C)C/C=C/C(=O)Nc1cc2c(Nc3ccc(F)c(Cl)c3)ncnc2cc1O[C@H]1CCOC1 [Afatinib (BIBW2992)],-0.37,–,0.191,–,0.229,0.0949,-0.615,0.173,0.34,0.208,0.397
Cc1c(NC(=O)OC[C@@H]2COCCN2)cn2ncnc(Nc3ccc4c(cnn4Cc4cccc(F)c4)c3)c12,-0.228,0.182,0.0831,0.0553,-0.0763,-0.136,-0.29,-0.0881,0.0831,0.0753,0.0967
COc1cccc2c1C(=O)c1c(O)c3c(c(O)c1C2=O)C[C@@](O)(C(C)=O)C[C@@H]3O[C@H]1C[C@H](N)[C@H](O)[C@H](C)O1 [Daunorubicin HCl (Daunomycin HCl)],–,–,–,–,-0.245,–,-0.431,0.068,0.915,0.693,–
C=CC(=O)N1CCC[C@@H](n2nc(-c3ccc(Oc4ccccc4)cc3)c3c(N)ncnc32)C1,-0.461,0.562,–,–,-0.409,0.169,-0.667,-0.17,0.283,–,0.322
Cn1cnc2c(F)c(Nc3ccc(Br)cc3Cl)c(C(=O)NOCCO)cc21 [AZD6244 (Selumetinib)],0.282,-0.154,-0.074,-0.0961,0.0759,-0.125,-0.348,0.145,0.091,0.0644,0.164
COc1ccc(-c2ccc3c(N4CCOC[C@@H]4C)nc(N4CCOC[C@@H]4C)nc3n2)cc1CO,-0.0864,-0.11,0.0766,–,-0.297,-0.151,-0.211,-0.189,0.13,0.178,0.166
O=C(NCCCNc1nc(Nc2cccc(NC(=O)N3CCCC3)c2)ncc1I)c1cccs1,-0.261,-0.0747,0.054,-0.174,0.125,-0.0537,-0.0698,-0.102,-0.101,0.0689,-0.0931
C=CC(=O)Nc1cccc(Sc2nc(Nc3ccc(N4CCN(C)CC4)cc3)ncc2Cl)c1,-0.364,0.467,0.0576,-0.418,-0.318,0.106,-0.698,0.15,0.172,0.174,0.338
Cn1c(=O)c(F)c(Nc2ccc(I)cc2F)c2c(=O)n(C[C@@H](O)CO)cnc21,0.104,0.28,0.0748,-0.176,0.193,0.0238,-0.525,0.245,-0.0866,0.274,0.513
CCn1c(-c2nonc2N)nc2c(C#CC(C)(C)O)ncc(OC[C@H]3CCCNC3)c21,-0.513,-0.292,-0.0561,0.119,-0.189,-0.224,0.134,0.058,0.151,0.0699,-0.0459
Cc1ccc(C(=O)N(CCCN)[C@@H](c2oc3cc(Cl)ccc3c(=O)c2Cc2ccccc2)C(C)C)cc1,–,–,0.176,–,-0.278,0.473,-0.378,-0.131,–,0.169,–
CN1CC[C@H](c2c(O)cc(O)c3c(=O)cc(-c4ccccc4Cl)oc23)[C@H](O)C1 [Flavopiridol hydrochloride],–,–,–,-0.608,-0.475,0.353,-0.633,-0.208,0.153,0.123,0.371
O=C(NOC[C@H](O)CO)c1ccc(F)c(F)c1Nc1ccc(I)cc1F,0.136,0.142,0.094,-0.18,-0.265,-0.129,-0.452,0.303,0.0484,0.228,0.42
C=CC(=O)Nc1cccc(Oc2nc(Nc3ccc(N4CCN(C)CC4)cc3)ncc2Cl)c1,–,0.418,0.125,–,-0.271,0.164,-0.662,0.152,0.124,0.166,0.333
Cc1[nH]nc2ccc(-c3cncc(OC[C@@H](N)Cc4ccccc4)c3)cc12,-0.173,-0.385,-0.0808,-0.173,0.056,-0.128,-0.166,0.272,0.113,–,-0.247
C=CC(=O)Nc1ccc2ncnc(Nc3cccc(Br)c3)c2c1,–,–,–,–,-0.268,0.234,-0.724,–,–,–,0.467
C[C@@H](Oc1cc(-n2cnc3ccc(CN4CCN(C)CC4)cc32)sc1C(N)=O)c1ccccc1C(F)(F)F,-0.183,0.399,–,0.141,0.183,0.347,-0.139,0.0494,0.141,0.0742,–
CC(C)CC(=O)Nc1n[nH]c2c1CN(C(=O)C1CCN(C)CC1)C2(C)C,-0.35,0.417,–,-0.15,-0.296,0.227,-0.107,-0.179,0.117,0.167,0.244
CCN1CCN(Cc2ccc(-c3cc4c(N[C@H](C)c5ccccc5)ncnc4[nH]3)cc2)CC1,-0.376,0.505,–,-0.379,-0.36,0.189,-0.726,0.193,0.184,0.161,0.381
Nc1ncnc2c1c(-c1cnc3[nH]ccc3c1)nn2C1CCCC1,-0.463,0.646,0.116,–,-0.374,0.183,-0.379,-0.111,0.0862,0.128,0.258
C[C@H](NC(=O)Cc1cc(F)cc(F)c1)C(=O)N[C@@H]1C(=O)N(C)c2ccccc2-c2ccccc21,-0.303,0.0626,0.0325,-0.0914,0.0414,-0.0336,-0.123,-0.138,-0.0477,-0.12,-0.114
